PubChem BioAssay (NCI)
The panel holds about 79,000 compounds, 15% with a hit somewhere; the sample as a whole holds those more often. Calls of active or inactive are those of the source. No stated cut-off is given here; in the data, active means growth inhibition above about 70%; inactive means the rest.

Assays:
[1] = NCI Yeast Anticancer Drug Screen. Data for the rad50 strain (AID 155);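 further: 0% = growth of vehicle-only cultures of the same strain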; settings: S. cerevisiae rad50 strain growth inhibition; at 50.0 µM; hits give high values
How it was run: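 A DNA repair-deficient yeast mutant serves as the test organism; compound-induced growth inhibition is calculated against vehicle-treated cells.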

[2] = NCI Yeast Anticancer Drug Screen. Data for the mec2-1 strain (AID 157); settings: S. cerevisiae mec2-1 strain, at 50.0 µM, hits give high values
How it was run: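 Compounds were applied to mec2-1 yeast cells. Their growth was then compared with that of vehicle-treated cultures to give growth inhibition.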

[3] = NCI Yeast Anticancer Drug Screen. Data for the sgs1 mgt1 strain (AID 161);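 further: 0% = growth of cultures given vehicle only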; settings: S. cerevisiae sgs1 mgt1 strain, at 50.0 µM, hits give high values
How it was run: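 Yeast cells carrying a defined DNA-repair defect were exposed to test compounds. Growth inhibition was measured relative to vehicle-treated controls.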

[4] = NCI Yeast Anticancer Drug Screen. Data for the cln2 rad14 strain (AID 165);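 further: 0% = growth equal to vehicle treated cultures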; settings: S. cerevisiae cln2 rad14 strain, at 50.0 µM, hits give high values
How it was run: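 Strain: cln2 rad14 yeast, altered in cell cycle control and DNA damage repair. Read-out: growth inhibition vs vehicle.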

[5] = NCI Yeast Anticancer Drug Screen. Data for the bub3 strain (AID 167); settings: S. cerevisiae bub3 mutant strain, at 50.0 µM, hits give high values
How it was run: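 Inhibition values come from growth of compound-treated mutant yeast normalised to vehicle-treated controls.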

[6] = NCI Yeast Anticancer Drug Screen. Data for the mlh1 rad18 strain (AID 175); settings: S. cerevisiae mlh1 rad18 strain growth inhibition; at 50.0 µM; hits give high values
How it was run: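 A repair-deficient yeast strain is exposed to test compound, and growth is scored relative to vehicle-treated controls.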

Measured: growth inhibition

C=CCCCC1(c2ccccc2)C(=O)Oc2ccccc21 (configuration not stated)
inactive: [1] 29.6% | [2] 2.55% | [3] -0.55% | [4] 15.6% | [5] 12.8% | [6] -2.75%

CC(C)(C(=O)O)c1ccccc1C(=O)c1ccccc1
inactive: [1] -10.7% | [2] 12.1% | [3] 0.15% | [4] 49.3% | [5] -0.75% | [6] 14.3%

FC1(F)SC2CCCCCCCCCCC2C1(F)F (configuration not stated)
inactive: [1] -42.6% | [2] -15.3% | [3] -20.4% | [4] -18.7% | [5] 29.1% | [6] 2.05%

CCNC(=O)OC(C)C(O)c1ccccc1 (configuration not stated)
inactive: [1] 0.05% | [2] 11.6% | [3] 33.2% | [4] 6.8% | [5] -19.6% | [6] 29.2%

CCCCCCC(=O)NC(O)C(Cl)(Cl)C(C)Cl (configuration not stated)
inactive: [1] 1.1% | [2] -6.6% | [3] -6.2% | [4] -56.8% | [5] -19.8% | [6] 4.1%

Cc1cc(Cl)ccc1NC(=O)C(=O)Cc1nc2ccc(C(=O)c3ccccc3)cc2[nH]c1=O
inactive: [1] 5.15% | [2] -4.75% | [3] -4.85% | [4] 22.9% | [5] 26.4% | [6] 7.15%

CC(C)NC(=O)Nc1cccc(Cl)c1
inactive: [1] 0.75% | [2] 7.2% | [3] 17.7% | [4] -18.8% | [5] -23.2% | [6] -1%

COC(=O)C1=C(C)NC(C)=C(C(=O)OC)C1c1cccc(N=O)c1
active: [6] 78.2%
inactive: [1] 9.85% | [2] 6.5% | [3] 13.3% | [4] 4.4% | [5] 26.6%

CN(C)CCNC(=O)c1cccc2c(Nc3ccc(S(=O)(=O)N=C(N)N)cc3)c3ccccc3nc12
inactive: [1] -24.4% | [2] -0.3% | [3] -37% | [4] 8.35% | [5] -34.9% | [6] 53.9%

C=C[C@@]1(C)CCC2(O)C(CCC3C2(C)CCC[C@@]3(C)COC(=O)CC(=O)OC)C1 (some centres not stated)
inactive: [4] 60.5%
active: [1] 82.8% | [2] 72.1% | [3] 78% | [5] 76.3% | [6] 79.2%

c1ccc(-c2c(-c3ccc4c(c3)OCO4)c(-c3ccc4c(c3)OCO4)c(-c3ccccc3)c3ccccc23)cc1
inactive: [1] 32.4% | [2] 20.6% | [3] 19.8% | [4] 28.2% | [5] -1.95% | [6] 23.4%

CC1CC2OC(=O)C(C)C2CC2(C)C(OC3OC(CO)C(O)C(O)C3O)OCCC12 (configuration not stated)
inactive: [1] 11.7% | [2] 2.25% | [3] -17.9% | [4] 4.4% | [5] -6.8% | [6] -49.7%

O=C1C/C(=C\c2cccc([N+](=O)[O-])c2)C(=O)N1
inactive: [1] 9.7% | [2] 11.3% | [3] -5.4% | [4] -11.3% | [5] -2.8% | [6] -3.2%

COC(=O)CC(c1ccc(OC)cc1)c1cc2c(cc1OC)OCO2 (configuration not stated)
inactive: [1] 3.45% | [2] 3.75% | [3] 2.75% | [4] 7.5% | [5] 18.3% | [6] 15.5%

COc1cc(CSCC(=O)O)ccc1O
inactive: [1] 8.95% | [2] 7.15% | [3] 10.3% | [4] -19.4% | [5] -19.6% | [6] -23.8%

O=[N+]([O-])c1ccc(C2=NN(c3ccccc3)C(c3ccccc3)C2)cc1 (configuration not stated)
inactive: [1] 8% | [2] 3.1% | [3] 0.5% | [4] -5.9% | [5] 8.85% | [6] 4%

CN(C)CC1CCC(CN(C)C)C(=O)C1=O (configuration not stated)
inactive: [1] -36% | [2] -39.4% | [3] -64.5% | [4] -14.7% | [5] -31.3% | [6] -31.3%

COC(C(=O)[O][Ge]([CH3])([CH3])[CH3])c1ccccc1 (configuration not stated)
inactive: [1] 13.8% | [2] -17.8% | [3] -6.85% | [4] 31.4% | [5] -2.15% | [6] -9.25%

COC(=O)Cc1c(C(C)=O)[nH]c2ccccc12
inactive: [1] 19.5% | [2] 9.2% | [3] 4.35% | [4] 20.6% | [5] 4.25% | [6] 13.1%

CN(C)Cc1ccccc1COC(=O)c1ccc(Cl)cc1
inactive: [1] 12.8% | [2] 11.5% | [3] 15.1% | [4] 9.75% | [5] 17.4% | [6] 20.9%

CC(=O)Nc1ccc(/C=C2\C(=O)Nc3ccccc32)cc1
inactive: [1] -15.4% | [2] -20.1% | [3] -23% | [4] -11.8% | [5] -8.5% | [6] -5.9%

c1ccc(CN2COc3ccc4c5c(ccc4c3C2)OCN(Cc2ccccc2)C5)cc1
inactive: [1] -13.1% | [2] -5.45% | [3] -6.7% | [4] -21.6% | [5] 2.05% | [6] -17.7%

C=CCOc1ccc(C2CCCCC2)cc1
inactive: [1] 42% | [2] 16.9% | [3] 20.5% | [4] 11.6% | [5] -2.75% | [6] 18.3%

COC(=O)c1c(C)c(C)cc(C)c1C
inactive: [1] -0.9% | [2] -13.2% | [3] -4.1% | [4] 11.7% | [5] -7.1% | [6] -9.5%

CCOC(=O)c1ccc(NC(=S)NC(=O)c2cccs2)o1
inactive: [1] 43.4% | [2] 49.8% | [3] 39.4% | [4] 36.1% | [5] 31.2% | [6] 63.4%

O=C1CN(C2CCCCC2)CC(=O)N2C(c3ccccc3)CCCN12 (configuration not stated)
inactive: [1] 3.3% | [2] -5.4% | [3] 14.7% | [4] 11.8% | [5] 0.55% | [6] -1.85%

OC(CCCCCCCCC(O)CN1CCCCC1)CN1CCCCC1 (configuration not stated)
inactive: [1] 3.3% | [2] 25.6% | [3] 5.45% | [4] 11% | [5] 20.6% | [6] 15.1%

Cc1n(Cc2ccccc2)nc2sc(N)n[n+]12
inactive: [1] -32% | [2] -9.45% | [3] -56.3% | [4] -0.55% | [5] -4.65% | [6] -6.95%

NC(Cc1ccc(B(O)O)cc1)C(=O)O (configuration not stated)
inactive: [1] -26.1% | [2] -53.6% | [3] -29.5% | [4] -7.4% | [5] 7.75% | [6] -4.05%

Nc1ccc(C(=O)NCCCC(=O)O)cc1
inactive: [1] -1.85% | [2] 19.2% | [3] -1.75% | [4] 0.85% | [5] -3.75% | [6] -14.6%

COCCOC(=O)CO
inactive: [1] 4.35% | [2] 3.85% | [3] -4.7% | [4] 2.25% | [5] 7.8% | [6] 5.5%

CCC(=O)N1CCN(C(=O)CC)CC1
inactive: [1] 6.4% | [2] -2.45% | [3] -5.25% | [4] -12.8% | [5] 1.95% | [6] -2.25%

O=C1c2ccccc2C(=O)c2c1ccc1c2[nH]c2ccccc21
inactive: [1] 2.15% | [2] -4.8% | [3] 3.75% | [4] -67.2% | [5] 0.8% | [6] -4.85%

CN1CCCC1c1cccnc1.O=C(O)c1ccccc1O.O=C([O-])c1ccccc1[OH2+].O=C([O-])c1ccccc1[OH2+].O=C([O-])c1ccccc1[OH2+].[Mn+2] (configuration not stated)
inactive: [1] 1.55% | [2] -14.2% | [3] -10.3% | [4] -29.6% | [5] -45.8% | [6] 7.3%

COC1=CC(=O)C(C(C)=O)=C(C2(C)C(=O)CCCC2=O)C1=O
inactive: [1] -12.3% | [2] 0.5% | [3] -0.6% | [4] 6.25% | [5] 5.15% | [6] 7.25%

Brc1ccc[n+](CCc2ccccc2)c1
inactive: [1] -2.7% | [2] 15.1% | [3] -6.7% | [4] 7.75% | [5] 5.7% | [6] 9.5%

CC1=CC2=C(OCO1)C(=O)c1ccccc1C2=O
inactive: [1] 7.25% | [2] 14.6% | [3] -21.6% | [4] -17.1% | [5] 44.3% | [6] 8.95%
